High-throughput results (PubChem BioAssay)
PNC inhibitor = inhibitors of perinucleolar compartment assembly | PC3M PTB-GFP, PNC prevalence imaging, 16 h; active compounds read low | activity change (PNC), negative = inhibition, % at 10 µM | actives 3.1% (n = 140,000) | AID 2417;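 active = readout at or below -70, meaning at least 70% loss of cells showing the perinucleolar compartment, a nuclear body marking cancer cells; inconclusive = readout between -30 and a set limit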;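 also: plate controls were DMSO wells for no effect and camptothecin positive control wells for full effect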
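Compounds are pinned in duplicate onto adhered PC3M cells stably expressing GFP-tagged PTB and incubated 16 h at 37 C. Cells are then fixed, nuclei stained with Hoechst, and PNC-positive cells counted.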
HPGD inh = blocks human HPGD enzyme activity; P15428; purified HPGD, NADH fluorescence kinetic, PGE2 substrate; Potency, µM, without a hit: at the highest dose activity change, negative = inhibition, actives largely listed as inhibitors; actives 4.3% (n = 150,000); AID 894; also: potency is read from the fitted curve at half-maximal effect
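20 nM HPGD preincubated 15 min at room temperature with compound in 50 mM Tris-HCl pH 8, 0.01% Tween 20. Started with 1 mM NAD+ and 30 uM prostaglandin E2; NADH fluorescence (360/450 nm) read 5 times over 30-s intervals, last minus first.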
ALDH1A1 block = ALDH1A1 (human) enzyme inhibition; P00352; Purified ALDH1A1, NADH fluorescence, propionaldehyde substrate; Potency, µM (series often up to 75.3 µM), for the others: at the highest dose activity, negative = inhibition, usual class: inhibitors; actives 7.3% (n = 220,000); AID 1030;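 also: potency is read from the fitted curve at half-maximal effect; plate controls were no enzyme wells and a reference inhibitor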
Target sequence (P00352 whole entry, looked up): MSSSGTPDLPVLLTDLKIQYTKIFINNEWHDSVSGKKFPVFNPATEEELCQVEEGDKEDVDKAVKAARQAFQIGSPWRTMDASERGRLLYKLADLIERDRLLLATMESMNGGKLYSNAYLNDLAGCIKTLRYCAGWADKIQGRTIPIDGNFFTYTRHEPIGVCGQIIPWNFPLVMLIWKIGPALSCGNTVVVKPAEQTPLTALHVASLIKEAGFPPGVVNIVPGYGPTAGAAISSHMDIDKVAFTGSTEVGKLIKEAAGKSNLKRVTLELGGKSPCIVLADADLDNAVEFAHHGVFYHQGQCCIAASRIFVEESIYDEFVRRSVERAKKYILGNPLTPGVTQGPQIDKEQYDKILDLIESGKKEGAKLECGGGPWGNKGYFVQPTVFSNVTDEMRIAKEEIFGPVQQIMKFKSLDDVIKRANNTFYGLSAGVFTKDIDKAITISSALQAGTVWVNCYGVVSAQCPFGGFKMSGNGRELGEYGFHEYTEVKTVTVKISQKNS
Numbers without * were called inactive; ? = inconclusive; . = not tested or not shown; [ ] = dose if it differs, or a comment. Sampled rows, rich in hits. Any-hit rate of the full collection: about 11%. Unless noted, calls follow the shape of the dose curve; as a rule, active = well fitted inhibition curve with a large enough effect (not every such curve was filed as active); inconclusive = small, poorly fitted or top-dose-only effect, or another doubt; inactive = no such curve, though single readings can be large or run the other way. Unless noted, % is scaled to controls: 0 for no effect and ±100 for the full control effect.

SMILES | PNC inhibitor | HPGD inh | ALDH1A1 block
O=C(O)C[C@H](NC(=O)CP(=O)(O)O)C(=O)O.[NH-][C@@H]1CCCC[C@@H]1[NH-].[Pt] | . | 2.0% | 7.8%[13.5 µM]
Cc1ccc(C)c(N2C(=O)CN=C2Nc2ccccc2Cl)c1 | -18.7 | -5.1% | ?
C=CCn1c(N)c(C(=O)NCC2CCCO2)c2nc3ccccc3nc21 (centres undefined) | ? | . | 2.2%
C=C(C(=O)O)[C@@H]1CC[C@@]2(C)CCC[C@](C)(O)[C@@H]2C1 | . | -3.0% | 5.0%
O=C(CSc1nnc(Cn2c(=O)sc3ccccc32)n1-c1ccccc1)NCC1CCCO1 (centres undefined) | -108.4* | -24.0% | 2.8%
CCOc1ccc(C2=C(C=Nc3c(C)n(C)n(-c4ccccc4)c3=O)C(c3ccc(F)cc3)c3ccccc3O2)cc1 (centres undefined) | ? | -8.5% | 10.9%
O=[N+]([O-])c1ccc(S(=O)(=O)N2CCSC2c2ccco2)cc1 (centres undefined) | . | . | 3.98µM*
CC(C)NC(=O)c1nn2c(C(F)(F)F)cc(-c3ccco3)nc2c1Cl | . | . | -1.2%
Cc1ccc(SCCC(=O)Nc2cccc(N(C)S(C)(=O)=O)c2)cc1 | 0.8 | -18.0% | ?
CN(Cc1cc(Br)cc(Br)c1O)Cc1c(O)ccc2ccccc12 | . | -10.2% | -3.2%[13.5 µM]
COc1cc(S(=O)(=O)Nc2ccc(Br)cc2)ccc1N | . | . | -13.5%
Cc1csc(SC(C)C(=O)Nc2ccc(Cl)cn2)n1 (centres undefined) | 3.5 | -2.0% | 8.3%
COCCCNc1nc(SCc2ccccc2)nc2sc3c(c12)CCC3 | -16.8 | -12.3% | -10.1%
O=c1[nH]nnc2sc3c(c12)CCCC3 | -17.9 | -29.6% | ?
O=[N+]([O-])c1cccc(-c2noc(COc3ccccc3)n2)c1 | . | . | -4.1%
Clc1ccccc1-c1nc(N2CCNCC2)c2ccccc2n1 | . | -13.5% | -3.4%
O=C1/C(=C/c2cccnc2)Oc2cc(OS(=O)(=O)c3ccc(F)cc3)ccc21 | 13.9 | 15.8µM* | 8.91µM*
Cc1cc(/C=N/NC(=O)c2ccsc2)c(C)n1-c1cnccn1 | . | . | 2.8%
NC(=O)c1c(NC(=O)C2CCCO2)sc2c1CCC2 (centres undefined) | 0.5 | -7.8% | 22.4µM*
COc1ccc(/C=N/NC(=S)Nc2cccc(C(=O)O)c2)cc1OC | -8.1 | -28.6% | -1.4%
CC(OC(=O)C1CC1)C(=O)Nc1ccc([N+](=O)[O-])cc1Cl (centres undefined) | . | . | 6.8%
Cc1nn(CC(=O)N2c3ccccc3NC(=O)C2(C)C)c(C)c1[N+](=O)[O-] | . | . | -0.1%
O=C(Cn1nnc(-c2ccccc2F)n1)Nc1ccc(S(=O)(=O)NC2CCCC2)cc1 | 27.4 | 7.08µM* | 0.3%
Cc1ccc(NC(=O)c2ccc(Nc3c([N+](=O)[O-])cc([N+](=O)[O-])cc3[N+](=O)[O-])cc2)cc1 | -16.0 | -7.2% | 0.562µM*
O=C(O)C[C@H](Sc1ccccc1)c1ccccc1 | . | -5.9% | 5.2%[13.5 µM]
SMILES | PNC inhibitor | HPGD inh | ALDH1A1 block
Cc1ccc(NC(=O)Cc2ccccc2)c(C)c1 | . | . | -3.7%
c1ccc2c(c1)OCC(c1nnc3sc(-c4ccc5c(c4)OCO5)nn13)O2 (centres undefined) | 32.2 | ? | ?
COc1ccc(CC(=O)Nc2cccc(-c3nnc(-c4ccccc4)o3)c2)cc1OC | 21.1 | -26.9% | ?
CCn1cc(CCC(=O)O)c(C)n1 | . | . | 6.3%
Brc1ccc(-c2csc(-c3ccncc3)n2)cc1 | 26.8 | -8.5% | 11.1%
CN1C(=O)C(N=Nc2ccccc2C(=O)O)N(C)C1=S (centres undefined) | . | . | -7.6%
Cc1ccc(C2(CCNCc3ccc(N(C)C)cc3)CCOC(C(C)C)C2)cc1 (centres undefined) | . | . | 25.1µM*
O=C(CCl)Nc1ccc(Oc2cnc3ccccc3n2)cc1 | 7.4 | -16.0% | 0.112µM*
CC(C)CN1C(=O)CC(Sc2ccccc2C(=O)O)C1=O (centres undefined) | ? | -4.4% | 17.8µM*
COc1cc2c(cc1NC(=O)CN(C)Cc1ccc(OC)c(OC)c1)oc1ccccc12 | -26.4 | . | ?
CCN(CC)S(=O)(=O)c1ccc2c(c1)nc(CCC(=O)OCC(=O)Nc1c(F)cccc1F)n2C | -8.0 | -10.0% | 10µM*
CCn1cc(C(=O)NCCc2ccccc2)c(=O)c2cc(S(=O)(=O)N3CCCC3)ccc21 | . | . | 31.6µM*
Oc1cccc(C(Nc2nccs2)c2ccc3cccnc3c2O)c1 (centres undefined) | . | . | 9.6%
Cc1occc1C(=O)N1CCN(c2ccccc2)CC1 | 56.4 | -5.0% | 4.8%
COC(=O)CCc1nc2cc(Cl)ccc2n(Cc2ccccc2)c1=O | . | . | -8.9%
Cc1ccc(N2C(=O)c3ccc(C(=O)N4CCN(c5ccccc5F)CC4)cc3C2=O)cc1 | 21.7 | -2.3% | 0.6%
Cc1cc(C)n2nc3ccccc3c2n1 | -10.1 | -13.9% | -3.2%
COc1ccc(NC(=O)c2cc(-c3cc(C)ccc3O)n[nH]2)cc1Cl | -24.6 | 3.16µM* | 5.5%
CC1(C)OC(=O)C(=Cc2ccc(-c3ccc(S(N)(=O)=O)cc3)o2)C(=O)O1 | . | . | 0.7%
C[C@@H](Cc1ccccc1)Nc1ncnc2c1ncn2[C@@H]1O[C@H](CO)[C@@H](O)[C@H]1O | . | . | -7.6%
COc1ccc2c(CC#N)c[nH]c2c1 | -25.1 | -11.8% | 5.4%
COc1ccccc1/C=N\N=C(\N)c1ccccn1 | 52.0 | -22.8% | -2.7%
Cc1cnc(C(=O)Nc2ccccc2F)cn1 | ? | -19.7% | -3.8%
Cc1cc(C)c[n+](C(C)C(=O)c2ccc(-c3ccccc3)cc2)c1 (centres undefined) | -17.0 | -6.5% | -7.3%
Cc1noc(C)c1CSc1nc2ccccc2n1CCc1ccccc1 | -1.2 | -27.7% | 28.2µM*
SMILES | PNC inhibitor | HPGD inh | ALDH1A1 block
CCN(CC)S(=O)(=O)c1ccc2c(c1)nc(CCC(=O)Nc1ccc3c(c1)OCO3)n2CC | 11.6 | -11.3% | 2.82µM*
CC(C)=C1C2CCC1C1C(=O)N(c3ccc4c(c3)OCO4)C(=O)C21 (centres undefined) | -21.3 | -4.4% | -4.3%
NS(=O)(=O)c1ccc(Cc2ncc(C(F)(F)F)cc2Cl)s1 | 10.7 | -4.1% | 0.0%
CC1CCN(c2c(NCC3CCC(C(=O)NCc4ccccc4)CC3)c(=O)c2=O)CC1 (centres undefined) | ? | 17.8µM* | 8.8%
COC(=O)c1c[nH]n2c(=O)cc(C)nc12 | -2.5 | -21.3% | -6.7%
CN(Cc1ccco1)c1ncncc1-c1ccccc1C(F)(F)F | . | . | -2.8%
Cc1nnn(C23CC4CC(CC(C(=O)NN)(C4)C2)C3)n1 | -113.8* | 2.3% | 1.41µM*
CC(=O)Nc1ccc(NC(=O)c2ccc(-n3c(C)ccc3C)cc2)cc1 | ? | 25.1µM* | 22.4µM*
Cc1cc(C)c2c(N)c(C(=O)c3cccc(Cl)c3)sc2n1 | -22.8 | -14.5% | ?
CCOCC(=O)Nc1cccc(OC)c1 | -88.5* | ? | ?
CC(=O)Nc1ccc2c(c1)CCCN2C(=O)c1ccccc1 | -3.1 | -0.4% | 14.1µM*
Cc1ccc(C)n1-c1ccc(NC(=O)c2ccccc2)cc1 | -11.9 | -10.9% | -14.3%
CCCCn1c(=O)cc(O)c2ccccc21 | 11.6 | -5.3% | ?
CC1CC(C)CN(C(=O)CCNS(=O)(=O)c2ccc3c(c2)CCC(=O)N3)C1 (centres undefined) | 16.7 | -0.2% | 3.6%
COc1cc2c(cc1OC)C(C(=O)N1CCN(c3ccccc3)CC1)C(c1cccs1)N(C)C2=O (centres undefined) | 12.1 | -3.5% | ?
COc1cc(C(=S)N2CCCC2)ccc1O | 12.2 | 28.2µM* | 14.1µM*
COc1cccc(-n2c(SCC(=O)OC(C)C)nnc2-c2cccnc2)c1 | ? | 22.4µM* | -6.4%
CC(C)OC(=O)CSc1nnc(-c2cccnc2)n1N | 17.8 | -12.0% | 8.9%
FC(F)(F)c1cnc(/C=C/Nc2ccccc2Cl)c(Cl)c1 | -2.9 | -18.0% | -2.1%
O=C(COc1ccc(Cl)cc1Cl)NC(=S)N1CCCc2ccccc21 | -0.7 | 22.4µM* | 7.51µM*
CN1CCN(Cc2ccc(-c3ccc(Cl)cc3)o2)CC1 | -18.3 | -12.9% | ?
